Consider 40 sequences from the supplement of paper PMC6555819.

In the first test the test system is RARb homodimer (NR concentration 270 nM). Kind of test: PBM binding z-score (relative to random genomic background probes); higher = stronger binding; sequences stand for … in GC…GCGATTGACAGCGTAGAATGAAGG
An outline of the steps:
(§1)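 Regression normalization was applied to scanned fluorescence from custom Agilent 4×180K protein-binding microarrays. Before scanning, arrays were incubated 1 h with ligand-free nuclear receptor dimers, and binding was detected with antibodies against each partner (one per run). Binding z-scores use the random background probes as reference.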
For CAAACTAGGTCGAAGGTCAAAGTCGAGCCAACCA, the PBM binding z-score turned out to be 3.79.

In turn, GCGACTGGGGCATCAGCAGGTTACTATAACTTAA yielded a PBM binding z-score of 0.782.

Sequence CGAACGAGGCCATGAGTTGATAGCAAATGCCGAT showed a PBM binding z-score of 0.354.

Regarding ATCGAAATGTCGACGAGGTGAGTATACACCGTTT, the PBM binding z-score amounted to 0.224.

For the sequence CCTACTGCGCCAAAAAGGTCATTGATGCCGATAA, the PBM binding z-score was found to be 4.48.

TAGCCTAGGTCATGCGAGCCAGTATAGTGTCGGC returned a PBM binding z-score of 2.67.

CCTATTTGGTCAAGGTCACACACGCTATAGGTAC gave a PBM binding z-score of 4.51.

GGAAAGAGGGCAAGTTGATAGCAGAGTTTGATGG returned a PBM binding z-score of 2.23.

In turn, ATACGTAGGTTAGCTGGGGTCATTCAGACTAGGC displayed a PBM binding z-score of 3.71.

The sequence GGAACGAGGGCAAGTTTATAGCAGAGTTTGATGG registered a PBM binding z-score of 1.78.

On to TAGCCTAGGTCAGATCGGGCCAGTTTACGCTATA, for which the PBM binding z-score amounted to 1.83.

In turn, CCTTACGGCTCACGAGGTTATAGCACGACGAGCG displayed a PBM binding z-score of 0.414.

Turning to GCTTTTAGATCAAGGTTAAGAAAGACTAAGCTAA, the PBM binding z-score was 0.302.

As to CGTCCAAGGTTAAAGGTCAGTGAAGAGATGACGG, the PBM binding z-score is 4.52.

AGAATGAGGTTGTACGTAGATCAGGGAAGAAAGT: the PBM binding z-score was determined as 0.561.

In the case of CCTAGCAGTCCAATCTGGGTCACTCAAGGCTTGA, the PBM binding z-score is 2.02.

With AGAACGAGGGCACGCTGAGTCGATAGCAGAGTAG, the PBM binding z-score came to 1.02.

AGAATGAGGTTATACGTATATCAGGGAAGAAAGT returned a PBM binding z-score of 0.94.

In turn, TCTAGTTGGTCAATGGTCACACACTCGAAATGCG had a PBM binding z-score of 1.54.

Consider GGAACGAGGGCAAAGTAGATAGCATCTGTCGACG, for which the PBM binding z-score worked out at 0.856.

As for AATACAGGGTCACTAGGACAGAGTAGGTACGAAT, the PBM binding z-score amounted to 3.32.

As for GTATCAAGGTGAATAGGTCGTTGATGAGTAGGCG, the PBM binding z-score worked out at 1.83.

In turn, AGAATGTGGTTATACGTAGATCAGGGAAGAAAGT had a PBM binding z-score of 0.494.

GCTCGGAGGACAAGGTCAGAGCTTTGTCCGTAGA displayed a PBM binding z-score of 2.9.

CGTCAAAGTTCAACTAAGGTAGCGTAAAGCACGC showed a PBM binding z-score of 4.16.

The sequence CCTTACGGGTCAAGCTTATAGCACGGGTGGTACG displayed a PBM binding z-score of 2.82.

Sequence TTACCAAGGTGAGCTGAGGTCGTTGACCCAACTC gave a PBM binding z-score of 2.

Take ATCTCGAGGTAAAGATAGTTCAGTGAATGCAAAT: the PBM binding z-score amounted to 0.904.

GCGACTGGGGCAAAGCAGGTTACCATAAGGTTGG displayed a PBM binding z-score of 1.15.

The sequence CCCTACGGGTCAAGGTTATAGCACGGGTGGTACG showed a PBM binding z-score of 3.5.

With TCATTTAGGTAATACAGGTGAAAGTCGGCATCTA, the PBM binding z-score amounted to 0.788.

On to CCTCGGAGGAGAACAGGAGGTCAGAGCTGCCAGA, for which the PBM binding z-score came to 2.87.

CCTGCTAGGTCATCGTCAGCTAATCTACAGTATG registered a PBM binding z-score of 3.08.

As to CGTCCATGGTCAATGCTAGGTCAGTGAAAGCATT, the PBM binding z-score is 2.59.

Regarding AGAACGAGGGCCCGCTGAGTTGATAGCAGAGTAG, the PBM binding z-score was -1.16.

The sequence CCGCGGAGGACAGAAGGTCAGAGCTGTCCGCTTT came in with a PBM binding z-score of 3.51.

TCTTGTAGATCAAGCAGGTTATGAAAGCCTGAGT had a PBM binding z-score of -0.0622.

Take ACTAGCAAGCCAAGGGTCACTCAAGATTAGTCCG: the PBM binding z-score turned out to be 3.62.

The sequence CTACCAAGGTGAACAAGGTCGCTGATTACTATTC came in with a PBM binding z-score of 2.04.

As for TCGAGTAGGTTACCAATGGGGTATTCAGCTTTCT, the PBM binding z-score is 0.128.

A further test deals with RARg:RXRa (NR concentration 270 nM, RXRa partner concentration 90 nM). The test is described as above. An outline of the steps:
as §1
The sequence CAAACTAGGTCGAAGGTCAAAGTCGAGCCAACCA gave a PBM binding z-score of 5.7.

GCGACTGGGGCATCAGCAGGTTACTATAACTTAA showed a PBM binding z-score of 0.807.

In turn, CGAACGAGGCCATGAGTTGATAGCAAATGCCGAT yielded a PBM binding z-score of 0.599.

As for ATCGAAATGTCGACGAGGTGAGTATACACCGTTT, the PBM binding z-score was 0.712.

CCTACTGCGCCAAAAAGGTCATTGATGCCGATAA returned a PBM binding z-score of 4.82.

As for TAGCCTAGGTCATGCGAGCCAGTATAGTGTCGGC, the PBM binding z-score is 3.75.

Turning to CCTATTTGGTCAAGGTCACACACGCTATAGGTAC, the PBM binding z-score came to 4.63.

Consider GGAAAGAGGGCAAGTTGATAGCAGAGTTTGATGG, for which the PBM binding z-score was determined as 2.23.

For ATACGTAGGTTAGCTGGGGTCATTCAGACTAGGC, the PBM binding z-score is 4.03.

For GGAACGAGGGCAAGTTTATAGCAGAGTTTGATGG, the PBM binding z-score was found to be 1.5.

The sequence TAGCCTAGGTCAGATCGGGCCAGTTTACGCTATA showed a PBM binding z-score of 2.54.

In the case of CCTTACGGCTCACGAGGTTATAGCACGACGAGCG, the PBM binding z-score amounted to 0.351.

The sequence GCTTTTAGATCAAGGTTAAGAAAGACTAAGCTAA came in with a PBM binding z-score of 0.483.

Sequence CGTCCAAGGTTAAAGGTCAGTGAAGAGATGACGG showed a PBM binding z-score of 6.38.

With AGAATGAGGTTGTACGTAGATCAGGGAAGAAAGT, the PBM binding z-score turned out to be 0.15.

As to CCTAGCAGTCCAATCTGGGTCACTCAAGGCTTGA, the PBM binding z-score amounted to 0.766.

For AGAACGAGGGCACGCTGAGTCGATAGCAGAGTAG, the PBM binding z-score was found to be 1.92.

As to AGAATGAGGTTATACGTATATCAGGGAAGAAAGT, the PBM binding z-score worked out at 1.77.

Sequence TCTAGTTGGTCAATGGTCACACACTCGAAATGCG gave a PBM binding z-score of 1.02.

The sequence GGAACGAGGGCAAAGTAGATAGCATCTGTCGACG had a PBM binding z-score of 1.46.

Take AATACAGGGTCACTAGGACAGAGTAGGTACGAAT: the PBM binding z-score was determined as 5.16.

With GTATCAAGGTGAATAGGTCGTTGATGAGTAGGCG, the PBM binding z-score was 2.77.

AGAATGTGGTTATACGTAGATCAGGGAAGAAAGT had a PBM binding z-score of 0.184.

GCTCGGAGGACAAGGTCAGAGCTTTGTCCGTAGA yielded a PBM binding z-score of 3.28.

The sequence CGTCAAAGTTCAACTAAGGTAGCGTAAAGCACGC gave a PBM binding z-score of 5.74.

In turn, CCTTACGGGTCAAGCTTATAGCACGGGTGGTACG showed a PBM binding z-score of 4.93.

Sequence TTACCAAGGTGAGCTGAGGTCGTTGACCCAACTC displayed a PBM binding z-score of 1.58.

ATCTCGAGGTAAAGATAGTTCAGTGAATGCAAAT gave a PBM binding z-score of 0.819.

In turn, GCGACTGGGGCAAAGCAGGTTACCATAAGGTTGG gave a PBM binding z-score of 0.472.

Turning to CCCTACGGGTCAAGGTTATAGCACGGGTGGTACG, the PBM binding z-score turned out to be 5.05.

In turn, TCATTTAGGTAATACAGGTGAAAGTCGGCATCTA registered a PBM binding z-score of 0.841.

In turn, CCTCGGAGGAGAACAGGAGGTCAGAGCTGCCAGA showed a PBM binding z-score of 2.04.

In turn, CCTGCTAGGTCATCGTCAGCTAATCTACAGTATG had a PBM binding z-score of 4.09.

Turning to CGTCCATGGTCAATGCTAGGTCAGTGAAAGCATT, the PBM binding z-score turned out to be 2.58.

Turning to AGAACGAGGGCCCGCTGAGTTGATAGCAGAGTAG, the PBM binding z-score is -0.775.

As to CCGCGGAGGACAGAAGGTCAGAGCTGTCCGCTTT, the PBM binding z-score worked out at 3.69.

Sequence TCTTGTAGATCAAGCAGGTTATGAAAGCCTGAGT registered a PBM binding z-score of 0.0667.

ACTAGCAAGCCAAGGGTCACTCAAGATTAGTCCG: the PBM binding z-score came out at 3.45.

In turn, CTACCAAGGTGAACAAGGTCGCTGATTACTATTC displayed a PBM binding z-score of 1.88.

Consider TCGAGTAGGTTACCAATGGGGTATTCAGCTTTCT, for which the PBM binding z-score came to 0.0634.
